We go through seven compounds from PubChem BioAssay (NCI).

Several values for one entry are separate records, joined by “and”; a condition that tells them apart may be missing. Identical values can stand only once. The panel holds about 83,000 compounds, 20% with a hit somewhere; the sample as a whole holds those more often.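 Each cell line was grown in a 96-well plate and treated with one concentration of compound for 48 hours. Values below 10 were considered active.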 Activity calls are given as the source filed them.

Test systems include NCI-H23 lung; NCI-H226 lung; NCI-H322M lung; HOP-62 NSCLC; NCI-H460 lung; HOP-92 NSCLC; A549/ATCC NSCLC; 786-0 renal; COLO 205 colon.
Assay in all cases: NCI-60 one-dose screen, 48 h (100 = growth as untreated, 0 = no growth, -100 = all killed)
The next assay has as its system NCI-H522 lung. Conditions: 10 µM unless noted.

`O=[N+]([O-])c1ccc2nc3c4ccccc4c4ccccc4c3nc2c1`: the growth is 81.8% (inactive) in the assay with NCI-H23 lung (10 µM unless noted); 41.5% (inactive) in the assay with NCI-H226 lung (10 µM unless noted); 92.6% (inactive) in the assay with NCI-H322M lung (10 µM unless noted); 90% (inactive) in the assay on HOP-62 NSCLC (10 µM unless noted); 68.4% (inactive) in the assay on NCI-H460 lung (10 µM unless noted); 61% (inactive) in the assay with HOP-92 NSCLC (10 µM unless noted). For the same compound, the growth with NCI-H522 lung was 67.2% (inactive); with A549/ATCC NSCLC (10 µM unless noted), 69.1% (inactive); in the assay on 786-0 renal (10 µM unless noted) it was 88.6% (inactive); with COLO 205 colon (10 µM unless noted) it was 71.4% (inactive).
As to `CCOc1ccc2c(S(=O)(=O)O)cccc2c1[N+](=O)[O-]`, the growth was 94.5% (inactive) and 102% (inactive) in the assay with NCI-H23 lung (10 µM unless noted); 97.1% (inactive) and 94% (inactive) in the assay on NCI-H226 lung (10 µM unless noted); 102% (inactive) and 104% (inactive) in the assay on NCI-H322M lung (10 µM unless noted); 102% (inactive) and 105% (inactive) in the assay on HOP-62 NSCLC (10 µM unless noted); 99.1% (inactive) and 105% (inactive) in the assay on NCI-H460 lung (10 µM unless noted); 104% (inactive) and 78.3% (inactive) in the assay with HOP-92 NSCLC (10 µM unless noted). Moreover, the growth in the assay on NCI-H522 lung is 99.7% (inactive) and 122% (inactive); in the assay with A549/ATCC NSCLC (10 µM unless noted), 97.2% (inactive) and 101% (inactive); with 786-0 renal (10 µM unless noted) it was 113% (inactive) and 111% (inactive); with COLO 205 colon (10 µM unless noted), 107% (inactive) and 103% (inactive).
`CCN(CC)CCNc1ccc(C)c2sc3ccccc3c(=O)c12` (tested in a mixture with another compound): the growth in the assay with NCI-H23 lung (10 µM unless noted) was 46.1% (inactive) and 52.4% (inactive); in the assay with NCI-H226 lung (10 µM unless noted), 64.9% (inactive) and 64.7% (inactive); with NCI-H322M lung (10 µM unless noted) it was 30% (inactive) and 56% (inactive); in the assay with HOP-62 NSCLC (10 µM unless noted), 51.4% (inactive) and 51.3% (inactive); with NCI-H460 lung (10 µM unless noted) it was 8.45% (active) and 5.28% (active); with HOP-92 NSCLC (10 µM unless noted), 68.6% (inactive) and 38.1% (inactive). The growth was 22.6% (inactive) and 39.6% (inactive) with NCI-H522 lung; 21.9% (inactive) and 19.8% (inactive) in the assay with A549/ATCC NSCLC (10 µM unless noted); 33.7% (inactive) and 37.3% (inactive) with 786-0 renal (10 µM unless noted); 27% (inactive) and 14.7% (inactive) in the assay on COLO 205 colon (10 µM unless noted).
Regarding `CCN(CC)C(=S)SSC(=S)N(CC)CC`, the growth in the assay on NCI-H23 lung (10 µM unless noted) is 91% (inactive) and 111% (inactive); in the assay on NCI-H226 lung (10 µM unless noted), 86.5% (inactive) and 104% (inactive); in the assay with NCI-H322M lung (10 µM unless noted) it was 84.8% (inactive) and 102% (inactive); in the assay on HOP-62 NSCLC (10 µM unless noted) it was 82.1% (inactive) and 88.7% (inactive); in the assay on NCI-H460 lung (10 µM unless noted) it was 62.4% (inactive) and 111% (inactive); in the assay with HOP-92 NSCLC (10 µM unless noted), 90.4% (inactive) and 110% (inactive). Besides, the growth with NCI-H522 lung was 58.1% (inactive) and 88.8% (inactive); with A549/ATCC NSCLC (10 µM unless noted), 85.5% (inactive); in the assay with 786-0 renal (10 µM unless noted) it was 91.2% (inactive) and 91.7% (inactive); in the assay on COLO 205 colon (10 µM unless noted) it was 82.9% (inactive) and 106% (inactive).
As to `CC(C)(C)c1cc(NC(=O)Cc2ccc(-c3cnc4cc(-c5cnn(CCN6CCOCC6)c5)ccc4n3)cc2)no1`, the growth in the assay with NCI-H23 lung (10 µM) was 26.4% (inactive); in the assay with NCI-H23 lung (30 µM), 27.3% (inactive); in the assay with NCI-H226 lung (10 µM), 10% (inactive); in the assay with NCI-H226 lung (30 µM) it was 13.7% (inactive); with NCI-H322M lung (10 µM), 24.9% (inactive); in the assay with NCI-H322M lung (30 µM) it was 26.1% (inactive). For the same compound, the growth was 17.1% (inactive) in the assay with HOP-62 NSCLC (10 µM); 34.4% (inactive) in the assay with HOP-62 NSCLC (30 µM); 11% (inactive) in the assay with NCI-H460 lung (10 µM); 13% (inactive) in the assay with NCI-H460 lung (30 µM); -3.35% (active) in the assay on HOP-92 NSCLC (10 µM); -10.6% (active) with HOP-92 NSCLC (30 µM). Moreover, the growth with A549/ATCC NSCLC (10 µM) is 24.3% (inactive); with A549/ATCC NSCLC (30 µM) it was 20.8% (inactive); in the assay on 786-0 renal (10 µM), 18% (inactive); with 786-0 renal (30 µM), 21.7% (inactive); with COLO 205 colon (10 µM), 9.61% (active); in the assay with COLO 205 colon (30 µM), 20.5% (inactive).
As for `O=S1(=O)CC(Br)C(Br)C1` (stereo not drawn), the growth was 61.3% (inactive) and 97.8% (inactive) in the assay on NCI-H23 lung (10 µM unless noted); 40.7% (inactive) and 113% (inactive) in the assay with NCI-H226 lung (10 µM unless noted); 104% (inactive) and 108% (inactive) in the assay on NCI-H322M lung (10 µM unless noted); 104% (inactive) and 116% (inactive) in the assay on HOP-62 NSCLC (10 µM unless noted); 107% (inactive) and 97.5% (inactive) in the assay with NCI-H460 lung (10 µM unless noted); 5.91% (active) and 37.5% (inactive) with HOP-92 NSCLC (10 µM unless noted). The growth was -48.2% (active) with NCI-H522 lung; 95.4% (inactive) and 95% (inactive) with A549/ATCC NSCLC (10 µM unless noted); 101% (inactive) and 82.1% (inactive) with 786-0 renal (10 µM unless noted); 41.1% (inactive) and 58.3% (inactive) in the assay on COLO 205 colon (10 µM unless noted).
For `Clc1nc(Oc2ccccc2)nc(-c2cn(-c3ccccc3)c3ccccc23)n1`, the growth in the assay on NCI-H23 lung (10 µM unless noted) is 14.5% (inactive); with NCI-H226 lung (10 µM unless noted) it was 80.2% (inactive); in the assay on NCI-H322M lung (10 µM unless noted), 93.5% (inactive); in the assay on HOP-62 NSCLC (10 µM unless noted) it was 101% (inactive); in the assay with NCI-H460 lung (10 µM unless noted), 97.2% (inactive); with HOP-92 NSCLC (10 µM unless noted), -40.8% (active). Besides, the growth is 111% (inactive) in the assay with NCI-H522 lung, 102% (inactive) in the assay with A549/ATCC NSCLC (10 µM unless noted), 101% (inactive) in the assay with 786-0 renal (10 µM unless noted) and 98.1% (inactive) in the assay with COLO 205 colon (10 µM unless noted).
